From the supplement of paper PMC6607015
Counter-ions that a name gives are not always drawn.

Tested on: A431
Experiment: LBPA endosome anti-LBPA integrated intensity (sum per cell), Z-score; higher = more LBPA staining
Details: compound concentration in added solution (µM; 5 µl added to 20 µl cells): 10; 18 h
How it was run: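 Duplicate 384-well imaging plates were prepared with 5 µl of 10 µM compound solution per well, and 3,500 HeLa MZ or A431 cells in 20 µl were added on top. Following 18 h of incubation and fixation in 4% PFA, cells received 6C4 anti-LBPA antibody, filipin, propidium iodide and CellTracker green. Four images per well at 20× were segmented in MetaXpress to yield per-cell integrated LBPA or filipin intensity, whole-cell or within LBPA endosomes. These intensities are reported as Z-scores normalised in AcuityXpress.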

| Compound | LBPA endosome anti-LBPA integrated intensity (z-score) |
| --- | --- |
| O=c1cc(-c2ccc(O)c(O)c2)oc2cc(O)cc(O)c12 [Luteolin] | -0.401 |
| CC(C)(O/N=C(\C(=O)N[C@@H]1C(=O)N2C(C(=O)[O-])=C(C[n+]3ccccc3)CS[C@H]12)c1csc(N)n1)C(=O)O [Ceftazidime pentahydrate] | -0.536 |
| CC(=O)OCC(=O)[C@@]1(OC(C)=O)[C@@H](C)C[C@H]2[C@@H]3C[C@H](F)C4=CC(=O)C=C[C@]4(C)[C@@]3(F)[C@@H](O)C[C@@]21C [Diflorasone Diacetate] | -0.283 |
| CN(C)CCn1nnnc1SCC1=C(C(=O)O)N2C(=O)[C@@H](NC(=O)Cc3csc(N)n3)[C@H]2SC1 [Cefotiam hydrochloride] | -0.662 |
| CCCOc1ccc(C(=O)OCCN(CC)CC)cc1N [Proparacaine hydrochloride] | -0.432 |
| COc1ccc(NS(=O)(=O)c2ccc(N)cc2)nn1 [Sulfamethoxypyridazine] | -0.55 |
| CCC(=O)O[C@]1(C(=O)SCF)[C@H](C)C[C@H]2[C@@H]3C[C@H](F)C4=CC(=O)C=C[C@]4(C)[C@@]3(F)[C@@H](O)C[C@@]21C [Fluticasone propionate] | -0.0811 |
| O=C(O)CCNC(=O)c1ccc(/N=N/c2ccc(O)c(C(=O)O)c2)cc1 [Balsalazide Sodium] | -0.394 |
| CC(C)(C)NC[C@H](O)c1ccc(O)c(CO)c1 [Levalbuterol hydrochloride] | -0.401 |
| NC(CO)C(=O)NNCc1ccc(O)c(O)c1O (stereo not given) [Benserazide hydrochloride] | -0.379 |
